Experimental findings from PubChem BioAssay AID686978 (National Center for Advancing Translational Sciences (NCATS), 2013) are described below.

The structures appear in SMILES notation. About 64,000 (15%) of roughly 420,000 compounds were called active. Roughly 27% stayed inconclusive and do not appear here. A selection follows. Values without a mark were called inactive. The call rests on the fitted dose curve; in most records, active means well fitted inhibition curve with a large enough effect; inconclusive means small, poorly fitted or top-dose-only effect; inactive means flat fitted curve, though single readings scatter.
On the % scale 0 is the no-effect control and ±100 the full control effect; potency means the concentration at half of the fitted maximal effect.

The test can be described thus: qHTS for Inhibitors of human tyrosyl-DNA phosphodiesterase 1 (TDP1): qHTS in cells in absence of CPT. Further: nearly all actives have a fitted effect of over 55% in size. The following applies: DT40 Tdp1-/- hTDP1 cells, no CPT, ATP luminescence, 48 h; activity change, negative = growth inhibition: at 46.2 µM (top of the series). The essentials:
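Readout: luminescence from CellTiter-Glo after 30 min in the dark at RT. Cells: DT40 Tdp1-/- with stable hTDP1, 400/well. Exposure: compounds alone, ≥48 hr, 37 °C.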
On to `Cc1cccc(NC(=S)N2CCCC(c3nc4ccccc4[nH]3)C2)c1` (configuration not stated), for which the “activity change, negative = growth inhibition” value is 7.85%. The same measure, in the same setting: the value for `CCOC(=O)C1CCCN(C(=O)c2sc3nc(C)nc(N4CCOCC4)c3c2C)C1` (configuration not stated) was -8.49%; that for `COc1ccccc1/C=N/Nc1nc(C)c(C(C)=O)s1` was -11.1%. In the case of `Cc1ccccc1CNC(=O)C(=O)NCC(c1cccs1)S(=O)(=O)c1cccs1` (configuration not stated), the Potency was 14.6 µM (active).

Take `Cc1cc(Cl)ccc1C(=O)C1CCCN(C(=O)c2ccc3c(c2)OCO3)C1` (configuration not stated): the Potency was 8.2 µM (active).

With `CN(C)S(=O)(=O)c1cccc(C(=O)Nc2cccnc2)c1`, the “activity change, negative = growth inhibition” value was -5.49%. For the compound `COc1ccc([N+](=O)[O-])cc1NC(=O)c1ccc(N(Cc2ccccc2C)S(C)(=O)=O)cc1`, the “activity change, negative = growth inhibition” value was -29.8%. Still for that read-out and setting: the result for `Cc1ccc(NC2(C#N)C(=O)Nc3ccccc32)cc1` (configuration not stated) reads -21.8%.

`CCOC(=O)N1CCN(C(=O)Cn2cnc3ccccc3c2=O)CC1`: the “activity change, negative = growth inhibition” value is -7.54%. Still for that read-out and setting: the value for `O=C(NCCN1CCOCC1)c1cccc(S(=O)(=O)Nc2ccc(F)cc2)c1` was -15.8%; that for `CC(C)(C)C(=O)Cn1c(NCCO)nc2ccccc21` was -3.49%; that for `CC1(C(=O)NS(=O)(=O)c2cccc(OC(F)F)c2)CCN1C(=O)C1CC1` (configuration not stated) was 2.72%.

For `COc1cc(Cl)c(C)cc1NC(=O)CSc1nnc(CN2CCCC2)o1`, the “activity change, negative = growth inhibition” value was 21.9%. On to `COc1ccc(NC(=S)SC)cc1OC`, for which the “activity change, negative = growth inhibition” value was -28.8%. On to `COc1cc(/C=C2\C(=N)N3N=C(CC(=O)N4CCOCC4)SC3=NC2=O)cc(OC)c1OC`, for which the “activity change, negative = growth inhibition” value is 12.8%.

In the case of `O=C(COc1ccccc1)Nc1cc2c3c(c1)CC(=O)N3CCC2`, the “activity change, negative = growth inhibition” value is -10.3%.

With `CN(CCC1CCOCC1)C(=O)CC1C(=O)NCCN1Cc1cccc(F)c1` (configuration not stated), the “activity change, negative = growth inhibition” value is -6.27%.

As for `O=C(CC1Oc2ccccc2NC1=O)NCCCN1CCN(Cc2ccccc2)CC1` (configuration not stated), the “activity change, negative = growth inhibition” value is 0.2%. Same read-out and setting: the result for `N#CCCn1c(=O)c(-c2cc(F)cc(F)c2)nc2cnc(Oc3ccccc3)nc21` reads -15.8%; that for `CO[C@H]1[C@@H](O)[C@H](N)[C@@H](O[C@H]2O[C@H]([C@H](C)N)CC[C@H]2N)[C@H](O)[C@@H]1N(C)C(=O)CN`, -9.26%; that for `CCCCn1c(SCC(=O)NCCc2ccc(OC)c(OC)c2)nc2c1c(=O)n(C)c(=O)n2C`, -17.6%.

With `CN1CCc2ccccc2C1Cc1ccccc1NC(=O)c1sc2ccccc2c1Cl` (configuration not stated), the Potency is 6.51 µM (active). `CC1(C)CC(=O)C=C(c2ccccc2CO)C1=O`: the “activity change, negative = growth inhibition” value is -8.99%. The same measure, in the same setting: the result for `COc1ccc(C(=O)NCCNc2ccc([N+](=O)[O-])cn2)cc1` reads 9.53%.

`COC(CNC(=O)c1ccc2c(c1)ncn2-c1cc(C)cc(C)c1)OC`: the “activity change, negative = growth inhibition” value was -14.3%. As to `COc1ccc(C(=O)NC2CC(C)(C)NC(C)(C)C2)cc1OC`, the “activity change, negative = growth inhibition” value is -0.888%. Take `Cc1ccc(C(=O)Nc2ccccc2-c2ccccc2)cc1S(=O)(=O)Nc1ccccc1`: the Potency was 14.6 µM (active). The same measure, in the same setting: the value for `Cc1nc2ccccc2nc1N/N=C/c1ccc(O)cc1O` was 4.11 µM (active). With `Cc1cccc(NC(=S)NC(=O)c2ccc(Br)o2)c1`, the “activity change, negative = growth inhibition” value is -27.5%. For `CC[C@@H](C)[C@@H](C(=O)N1CCN(C(=O)OC(C)(C)C)CC1)n1cc(CCC(=O)O)nn1`, the “activity change, negative = growth inhibition” value is -0.0791%. On the same count and under the same terms, the value for `Cc1cc(-c2ccc(C)c(S(=O)(=O)NC(C)Cc3ccco3)c2)on1` (configuration not stated) was -4.97%; that for `CCOC(=O)C1(S(=O)(=O)c2ccc(Cl)cc2)CCN(Cc2ccccc2)CC1` was -22%. In the case of `Cc1c(O)cc2c(c1C)O[C@](C)(CCC[C@H](C)CCC[C@H](C)CCCC(C)C)CC2`, the “activity change, negative = growth inhibition” value was -16.5%. Same read-out and setting: the value for `CC1CN(CC(=O)NC(C)c2ccccc2)CC(C)O1` (configuration not stated) was 3.41%; that for `CCCCCCCC(=O)OC(CN1CCCCCC1)CN1CCCC1=O` (configuration not stated) was -24.6%. `O=C(Cc1ccc([N+](=O)[O-])cc1)N/N=C/c1ccco1`: the “activity change, negative = growth inhibition” value was 11.1%. The same measure, in the same setting: the value for `CN1c2ccc([N+](=O)[O-])cc2C(C)(C)C12C=Cc1cc(C(=O)O)ccc1O2` (configuration not stated) was 13.4%; that for `COc1cccc(OC)c1C(=O)Nc1nnc(C(C)C)s1` was -11.6%. In the case of `COc1ccc2c(c1)N(C)/C(=C1/SC(=S)N(NC(C)=O)C1=O)S2`, the “activity change, negative = growth inhibition” value is 0%.

On to `CCOc1c(OC)cccc1C(=O)NCC1(c2ccccc2)CCCC1`, for which the Potency was 6.51 µM (active).

For `CCN(CC(=O)Nc1c(F)cccc1F)C(=O)c1ccc(Sc2nncn2C)c([N+](=O)[O-])c1`, the “activity change, negative = growth inhibition” value is -7.64%. The same measure, in the same setting: the result for `CCOc1ccc(S(=O)(=O)NCCC(=O)NNC(=O)c2ccc(F)cc2)cc1` reads -2.59%; that for `CCOC(=O)CCCN1CC(O)=C(c2nc3ccccc3s2)C1=N`, -22.8%. For the compound `Nc1nc(SCC(=O)NN(c2ccccc2)c2ccccc2)n[nH]1`, the “activity change, negative = growth inhibition” value is -12.2%. The same measure, in the same setting: the result for `CCOC(=O)C1CCN(CCC(=O)Nc2cccc(C)c2)CC1` reads 3.8%; that for `CCOC(=O)C1C(=O)NC(N2CCN(c3ccccc3)CC2)=NC1c1ccco1` (configuration not stated), -19.7%. As to `C=CC(COCc1ccccc1)N(CC(=O)OC)S(=O)(=O)c1cc(Br)ccc1OC` (configuration not stated), the Potency was 25.9 µM (active).

Take `CC(C)(C)c1ccc(C(=O)Nc2ccc3c(c2)CCCN3C(=O)c2cccs2)cc1`: the Potency is 5.8 µM (active). For `CCCCc1c(O)nc2n(c1=O)CCS2`, the “activity change, negative = growth inhibition” value is -13.1%. With `CN(CC(=O)Nc1cccc(F)c1)C(=O)C1CSC2(C)CCC(=O)N12` (configuration not stated), the “activity change, negative = growth inhibition” value is -3.64%. The same measure, in the same setting: the result for `COc1ccc(C2CC(c3ccc(C)cc3)Nc3nc(N)nn32)cc1` (configuration not stated) reads -6.23%. On to `O=[N+]([O-])/C=C/c1ccc2c(ccn2Cc2ccccc2)c1`, for which the Potency was 4.11 µM (active).
